40 compounds from PubChem BioAssay (EPA / NIEHS) can be followed below.

Each structure is given as a SMILES string. Activity calls are given as the source filed them. Rule for the calls: active = hit-call score of the fitted dose curve at least 0.9, where 1 is the maximum; inactive = score below 0.9.

The target in the experiment is Paired box protein Pax-6 (Homo sapiens) (UniProt P26367). In words: ATG_Pax6_CIS: Attagene CIS-FACTORIAL HepG2 Assay for human Paired Box 6 (PAX6) (AID 2282956). Particulars: HepG2 CIS-FACTORIAL PAX6 reporter transcription, RNA readout; actives raise or lower the signal. As for the experimental part: ATG_CIS is a cell-based, multiplexed-readout assay that uses HepG2, a human liver cell line, with measurements taken at 24 hours after chemical dosing in a 24-well plate.ATG_Pax6_CIS is one of 52 assay component(s) measured or calculated from the ATG_CIS assay. It is designed to make measurements of mRNA induction, a form of inducible reporter, as detected with fluorescence intensity signals by Reverse transcription polymerase chain reaction (RT-PCR) and Capillary electrophoresis technology.Data from the assay component ATG_Pax6_CIS was analyzed into 1 assay endpoint. This assay endpoint, ATG_Pax6_CIS, was analyzed with bidirectional fitting relative to DMSO as the negative control and baseline of activity. Using a type of inducible reporter, measures of mRNA for gain or loss-of-signal activity can be used to understand the reporter gene at the transcription factor-level as they relate to the gene PAX6. Furthermore, this assay endpoint can be referred to as a primary readout, because this assay has produced multiple assay endpoints where this one serves a reporter gene function. To generalize the intended target to other relatable targets, this assay endpoint is annotated to the dna binding intended target family, where the subfamily is paired box protein.
Chain of Paired box protein Pax-6 (Homo sapiens) (P26367 whole entry, looked up): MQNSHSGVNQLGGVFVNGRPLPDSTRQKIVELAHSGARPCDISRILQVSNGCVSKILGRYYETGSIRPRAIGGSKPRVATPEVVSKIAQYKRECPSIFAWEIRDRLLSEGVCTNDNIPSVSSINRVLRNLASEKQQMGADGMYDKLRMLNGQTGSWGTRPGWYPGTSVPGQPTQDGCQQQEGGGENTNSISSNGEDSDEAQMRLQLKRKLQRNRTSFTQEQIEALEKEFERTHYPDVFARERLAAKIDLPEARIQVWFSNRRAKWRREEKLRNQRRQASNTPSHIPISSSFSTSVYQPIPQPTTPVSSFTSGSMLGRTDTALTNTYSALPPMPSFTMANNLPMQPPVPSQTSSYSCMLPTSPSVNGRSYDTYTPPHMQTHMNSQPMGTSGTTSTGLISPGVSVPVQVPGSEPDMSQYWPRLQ
Human liver HepG2 cells are transiently transfected with multiple reporter transcription units (MRTUs) in 6-well plates using FuGene 6 reagent (Roche; 3 ml FuGene/1 mg DNA). The MRTU constructs are regulated by a cis-regulating element (promoter). […] A major difference between the CIS and TRANS system is that in CIS activities of endogenous TFs are measured, whereas the TRANS assay evaluates changes in activities of exogenous, chimeric NR-Gal4 proteins. […] At the end of 24 hour incubation, total RNA was isolated using TriZol reagent (Invitrogen). The isolated RNA is then reverse-transcribed using oligo(dT) primer and Mo-MLV reverse transcriptase (Invitrogen) with DNAse I (Ambion) treatment for 30 min. The one-tenth of the produced cDNA was amplified by PCR using Taq DNA polymerase (Invitrogen) and two reporter sequence-specific primers. The PCR products were fluorescently labeled by primer extension with 6-arboxyfluorescein (6-FAM) 5'-labeled reporter sequence-specific primer (2 min at 95 C, 20 s at 68 C and 10 min at 72 C) and these products were digested with 5U of HpaI (New England Biolabs) for 2h at 37 C. The fragments were purified using Qiaquick PCR columns (Qiagen), analyzed on an ABI 3130xL genetic analyzer (Applied Biosystems) with peak positions identified by using a set of X-rhodamine (ROX)-labeled MapMarker1000 molecular weight standards (BioVentures). The raw capillary electrophoresis data was processed using Attagraph software (Attagene).
For orientation: AC50 means the midpoint of the concentration-response curve, whichever way the signal moves. With `CC(C)C[C@H]1C(=O)N2CCC[C@H]2[C@]2(O)O[C@](NC(=O)[C@@H]3C=C4c5cccc6[nH]c(Br)c(c56)C[C@H]4N(C)C3)(C(C)C)C(=O)N12`, the AC50 is 4.02 µM (active).
Consider `CC1CCC(C(C)(C)O)CC1` (stereo not given), for which the call was inactive.
Regarding `O=C(O)COCCN1CCN(C(c2ccccc2)c2ccc(Cl)cc2)CC1` (stereo not given), the compound was classed as inactive.
Turning to `CCCCCC(CO)CCC` (stereo not given), the call was inactive.
Same read-out and setting: the result for `O=CCCc1ccccc1` reads “inactive”; that for `CC(C)=CCCC(C)=CCCC(C)=CCO`, “inactive”; that for `O=S(=O)(O)NC1CCCCC1`, “inactive”.
Still for that read-out and setting: as for `OCCCCCO`, the entry is “inactive”.
As for `CC(=O)C=CC1=C(C)CCCC1(C)C`, the compound was called inactive.
Same read-out and setting: the result for `CCC(=O)OCc1ccccc1` reads “inactive”; that for `C/C=C(\C)C(=O)OCc1ccccc1`, “inactive”.
Take `CCO[Si](CCCS)(OCC)OCC`: the compound was classed as inactive.
For `CC(CCO)CCCC(C)(C)O` (stereo not given), the call was inactive.
As for `CC(C)(C)C(=O)c1ccccc1`, the call was inactive.
Regarding `O=P(c1ccccc1)(c1ccccc1)c1ccccc1`, the result was inactive.
As for `CCCCCCCCCCCCCC(=O)O`, the result was inactive.
The same measure, in the same setting: as for `CC1CCC(C(C)CS)CC1S` (stereo not given), the entry is “inactive”.
Same read-out and setting: the result for `CNC(=O)Oc1ccc2c(c1)[C@]1(C)CCN(C)[C@@H]1N2C` reads “inactive”.
Consider `Nc1ccc(S(=O)(=O)O)c(N)c1`, for which the compound was classed as inactive.
On the same count and under the same terms, as for `O=C(O)c1ccc([N+](=O)[O-])cc1`, the entry is “inactive”; as for `CC(C)(COC(=O)c1ccccc1)COC(=O)c1ccccc1`, “inactive”.
For `Clc1cccc(Cl)n1`, the compound was called inactive.
Still for that read-out and setting: as for `COc1nc(C)nc(N)n1`, the entry is “inactive”; as for `C=C(C)C(=O)OCCOC(=O)CC(C)=O`, “inactive”; as for `CCCCO`, “inactive”.
Same read-out and setting: as for `CCOc1ccccc1OCC`, the entry is “inactive”; as for `CC(C)[C@H]1CC[C@@H](C)CC1=O`, “inactive”.
On the same count and under the same terms, as for `CCCCCCCCCCCCOCCO`, the entry is “inactive”; as for `O=c1cc(-c2ccccc2)oc2cc(O)cc(O)c12`, “inactive”.
For `O=C(O)c1snc(Cl)c1Cl`, the AC50 was 188 µM (active).
As to `O=C1NC(=O)c2ccccc21`, the compound was called inactive.
Still for that read-out and setting: as for `CC(C#N)(CCC(=O)O)N=NC(C)(C#N)CCC(=O)O` (stereo not given), the entry is “inactive”.
`c1ccc2[nH]ccc2c1`: the result was inactive.
Turning to `C[C@H]1C[C@@H]2[C@H]([C@@H](O)C[C@@]3(C)[C@H]2CC[C@]3(O)C(=O)CO)[C@@]2(C)C=CC(=O)C=C12`, the result was inactive.
On the same count and under the same terms, the result for `CCCCCNCCCCC` reads “inactive”.
As to `C=CC(=O)OCCOCCOCC`, the AC50 was 68.4 µM (active).
As to `C=C(C)C(=O)O`, the call was inactive.
As to `Nc1nc2ccc([N+](=O)[O-])cc2s1`, the compound was classed as inactive.
Still for that read-out and setting: as for `CCCC[n+]1ccccc1`, the entry is “inactive”.
`CCN(CC)c1ccc(C(=C2C=CC(=[N+](CC)CC)C=C2)c2ccc(S(=O)(=O)O)cc2S(=O)(=O)[O-])cc1`: the compound was called inactive.
